Source: PubChem BioAssay (University of Kansas High Throughput Screening Laboratory)
Pf apPOL block: Pf-apPOL DNA polymerase inhibition; Recombinant Pf-apPOL, molecular beacon fluorescence, 1.5 h; AID 1794808; 0.25% of 210,000 active; inhibition, % at 10 µM
mHTT CaM bind: inhibitors of human mutant huntingtin-calmodulin interaction | P42858 | AlphaScreen His-mHTT/GST-CaM binding, luminescence | inhibition, % at 15 µM | 3.6% of 190,000 active;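 also: 0% = both proteins with DMSO and 100% = one protein alone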
The depositor's hits bear a star; x = no result shown. The sample as a whole holds a higher share of hits than the screen did. Rule as the data show it: active = inhibition above about 50%; inactive = the rest.

SMILES	Pf apPOL block	mHTT CaM bind
COc1cc(/C=C2\C(=O)NC(=O)N(c3ccc(C)cc3)C2=O)cc(Cl)c1O	1	4
COc1ccc(-c2ccc(CN3C(C(C)C)C(=O)N(Cc4cn(CCC5OCCO5)nn4)CCS3(=O)=O)cc2)cc1OC (stereo not drawn)	8	49
COc1cccc(C2=CC(c3ccc(OC)cc3OC)n3ncnc3N2)c1 (stereo not drawn)	-9	22
Cc1ccc(CNC(=O)c2ccc3c(c2)CC(=O)N3C)cc1	-3	7
Nc1cc(N)cc(Oc2cc(N)cc(N)c2)c1	x	95*
O=C(Nc1cccc2ccc(-n3ccnc3)nc12)c1ccc2c(c1)OCO2	0	-10
Cc1nc2c(NC(=O)c3cccc(OC(F)(F)F)c3)cccn2n1	2	-8
CC(=O)N1c2c(cc(Br)cc2S(=O)(=O)Nc2ccc(C(F)(F)F)cc2)CC1C (stereo not drawn)	-1	91*
O=[N+]([O-])c1ccc(O)c(CN2CCN(C/C=C/c3ccccc3)CC2)c1	-2	5
O=C(NC(c1ccc([N+](=O)[O-])cc1)c1cc(Cl)c2cccnc2c1O)c1cccnc1 (stereo not drawn)	-9	53*
COc1cc(C(=O)Nc2ccc3c(c2)ncn3-c2ccc(C)cc2)cc(OC)c1OC	-3	53*
COc1cccc(-c2nc(C3CCN(S(=O)(=O)c4ccc(C#N)cc4)CC3)no2)c1	-1	-9
CC(C)S(=O)(=O)c1ccc(CC(=O)NCC(O)c2ccc(C(F)(F)F)cc2)cc1 (stereo not drawn)	-5	-4
NC(N)=Nc1nc(-c2ccccc2)c2ccccc2n1	-2	73*
CC(C)NCC(O)COc1ccc(C23CC4CC(CC(C4)C2)C3)cc1 (stereo not drawn)	-5	100*
CCCN1CCC(=O)N([C@H](COc2ccccc2)CC(C)C)CC1	-3	7
CC(NC(=O)c1ccco1)C(=O)O (stereo not drawn)	1	0
COc1ccccc1N1CCN(C/C=C/c2ccc(N(C)C)cc2)CC1	-9	62*
COc1ccc(/C=C/c2ccccc2)cc1[C@H]1[C@@H]2C=CCC[C@@]2(C)C(=O)N1Cc1ccccc1	-7	35
Cc1ccc(-c2ccc(CN3C(CC(C)C)C(=O)N(Cc4cn(Cc5ccco5)nn4)CCS3(=O)=O)cc2)cc1 (stereo not drawn)	-5	38
Fc1ccc(CN2CCc3nc(N4CCN(c5ccccc5)CC4)ncc3C2)cc1F	5	100*
CCN(CC)c1ccc(C2N(C(=O)c3ccccc3)CCN2C(=O)c2ccccc2)cc1	0	21
COc1ccc(Cc2nnc(NC(=O)Nc3cccc(C(F)(F)F)c3)o2)cc1	-10	3
Cc1cc(N)c(-n2c(C)c3c(C)nnc(C)c3c2C)cc1C	0	88*
COc1ccc2nc(SCc3cccc([N+](=O)[O-])c3)nc(C)c2c1	11	-3
SMILES	Pf apPOL block	mHTT CaM bind
COc1ccc(C2(CNC(=O)c3ccc(OC)c([N+](=O)[O-])c3)CCCC2)cc1OC	1	9
O=C(Nc1nc2c(s1)CCCC2)c1ccc(-n2cccn2)nn1	0	3
O=C(N=S1CCC2(C1)OCCO2)c1cc(C(F)(F)F)cc(C(F)(F)F)c1 (stereo not drawn)	75*	x
COCCN=C1Nc2ccccc2NC12CCCN(C(=O)c1cc(-c3ccccc3)n[nH]1)C2 (stereo not drawn)	-4	67*
COc1ccccc1NC1=CC(=NS(=O)(=O)c2ccc(C)cc2C)c2ccccc2C1=O	-6	92*
O=C(c1nc2ccccc2s1)N(CCn1cccn1)c1nc2ccccc2s1	-9	-8
Cc1cc2nc(CN3CCN(c4cccc(Cl)c4)CC3)c(=O)[nH]c2cc1C	0	-7
O=C(Cn1cnc2ccccc21)N1CCCC(c2nnc(-c3ccccc3F)s2)C1 (stereo not drawn)	-14	24
CC(=O)Nc1cc(C(=O)N2CCC3(CC2)OCCO3)ccc1Nc1cccc(Cl)c1	-1	23
O=C1OC(c2ccc(F)cc2)=N/C1=C\c1cccc(Br)c1	3	0
O=C(CSc1n[nH]c(-c2ccccc2)n1)c1ccc(O)cc1O	0	1
COc1cc(/C=C2\C(=O)NN(c3ccc(Cl)c(Cl)c3)C2=O)cc([N+](=O)[O-])c1O	-6	49
Cc1ccc2c(c1C)NC(c1ccc([N+](=O)[O-])cc1)C1CC=CC21 (stereo not drawn)	0	62*
Cn1nc(C(=O)NCc2ccc(F)cc2)c2c1CCN(C(=O)C1CCCC1)C2	-2	77*
N#C/C(=C\c1cccc(Br)c1)c1nc2ccccc2[nH]1	-2	3
CC(=O)Nc1ccc(S(=O)(=O)Nc2ccc3c(c2)OC(C)(C)O3)cc1	-1	4
CCC(=O)N1CCCC1c1nc2cc(-c3ccc(F)c(F)c3)ccc2o1 (stereo not drawn)	-4	49
CC(=O)Nc1ccc(S[C@@H](CCN2CC[C@H](C(C)(C)C)CCC2=O)c2ccccc2)cc1	-1	61*
CCCn1ncc(N2CCC(C(=O)NCCc3ccccn3)CC2)cc1=O	12	5
O=C(NC1CCCCC1)c1ccc(S(=O)(=O)N2CCCC2)cc1	-4	1
COc1cccc(C(=O)N2CCc3c(c(-c4nc(C)no4)nn3C)C2)c1	-3	-3
COc1ccc(C2CC(C(F)(F)F)n3nc(C(=O)Nc4cc(C)ccc4O)cc3N2)cc1 (stereo not drawn)	-14	12
O=C(NC1CCCCC1)N1CCN(Cc2nc3cccnc3n2-c2ccccc2)CC1	5	9
S=c1n(CN2CCC(c3ccccc3)C2)nc(Cc2ccccc2)n1-c1ccccc1 (stereo not drawn)	x	6
COc1cccc(C2C(C(=O)Nc3ccc(F)cc3F)=C(C)NC3=C2C(=O)CCC3)c1OC (stereo not drawn)	-1	-5
SMILES	Pf apPOL block	mHTT CaM bind
COc1ccccc1N1CCN(CC(O)COc2ccc(Cl)cc2C)CC1 (stereo not drawn)	21	75*
CCN(Cc1ccccc1)S(=O)(=O)c1ccc(F)c(C(=O)Nc2ccc(F)c(F)c2)c1	1	-4
CNCC(O)Cn1c2c(c3ccccc31)CCCC2 (stereo not drawn)	-12	14
O=S1(=O)C=C(Sc2cccc3cccnc23)c2ccccc21	6	68*
Cc1nn(C)c2[nH]c(=O)cc(CCl)c12	x	-5
COc1ccc2c(c1)CN(c1ccc(Cl)cc1)CO2	-8	51*
C=CCc1cc(/C=C2/C(=O)N(c3ccccc3)N=C2C)cc(OCC)c1O	8	49
NCCOc1ccc2oc3ccccc3c2c1	x	-4
COc1ccc(C2CC(c3ccc(F)c(Br)c3)n3ncnc3N2)cc1 (stereo not drawn)	-10	47
Cc1ccc(NC(=O)Cc2nc(-c3ccccn3)n[nH]2)cc1	-6	69*
O=C(c1ccsc1)N1CCCN(c2nnc3ccc(Cl)cn23)CC1	-6	1
Cn1ncc(N2CCCC(C(=O)NCCCN3CCCC3=O)C2)cc1=O (stereo not drawn)	-3	100*
NC1=NC(=Nc2ccccc2)c2ccccc21	-2	3
COc1cccc(C2CC(c3ccc(Cl)cc3Cl)Nc3nc(N)nn32)c1 (stereo not drawn)	2	52*
CCc1ccc(-c2cc(O)cc3sc(=O)oc23)cc1	6	73*
CC(=O)NCc1csc(C2CCN(S(=O)(=O)Cc3ccccc3F)CC2)n1	3	-2
Oc1ccccc1N=Cc1cc(Br)cc(Br)c1O	-4	55*
Cc1cc(C)cc(NC(=O)C(=O)Nc2ccc([N+](=O)[O-])cc2)c1	-1	-7
Cc1cc(C)c(C#N)c(SC/C=C/c2ccccc2)n1	4	-140
